# About 13,000 (27%) of roughly 48,000 compounds showed an effect of 50% or more. Some of the results follow.
# Test system: Wolbachia pipientis
# Assay: Anti-Wolbachia Cell-Based Screen
# Format: functional
# Design: scale not given: in the data most compounds retested in dose-response had high values
# Settings: 5 µM
row,SMILES,Percent Effect [%]
1,COCCN1CC(c2nc(CC3CCN(C)CC3)no2)CCC1=O (configuration not stated),-7.698
2,N#Cc1ccc(F)c(CSCCN2CCOCC2)c1,-32.26
3,COc1ccccc1Oc1ncccc1CNC(=O)[C@H](N)CC(C)(C)C,-16.84
4,CCN1CCc2[nH]nc(C(=O)N3CCCC3C)c2C1.O=C(O)C(F)(F)F (configuration not stated),-0.9609
5,CC(C)N1CCOCC2(CCCN(C(=O)c3cn(C)cn3)C2)C1.O=C(O)C(F)(F)F (configuration not stated),-9.46
6,COCCNC(=O)NCCc1ccn(-c2ccccc2)n1,4.023
7,O=C(CN1C(=O)CCNC1=O)N1CCC(c2ccc(F)cc2)C1 (configuration not stated),-18.18
8,CCS(=O)(=O)CCN1CCN(C(C)c2cccnc2)CC1 (configuration not stated),4.9
9,O=C1CCC2(CCNCC2)CN1CCCOc1cccnc1,-10.24
10,COC(=O)c1ccc(S(=O)(=O)NCc2cccnc2N(C)C)cc1,-18.83
11,COCCN1CCC(CN(Cc2ccncc2)C2CCC2)CC1,3.665
12,CC(Oc1ccccc1C(F)(F)F)C(=O)NCCC(=O)N(C)C (configuration not stated),4.179
13,Cc1noc(-c2cccnc2N(C)Cc2cscn2)n1,-2.045
14,O=C(CCCOc1ccccc1Cl)N1CCCC(n2cncn2)C1 (configuration not stated),20.25
15,O=C(Nc1ccc(F)c(-n2cccc2)c1)NC1(CCO)CCOCC1,29.93
16,Cc1noc(C)c1CC(=O)Nc1ccn(CC(N)=O)n1,108.2
17,O=C(COc1ccc(C(F)(F)F)cc1)NS(=O)(=O)c1cccnc1,-2.745
18,NCC1Cn2nnc(-c3cccc(F)c3)c2CO1 (configuration not stated),-2.933
19,CC(C)(C)c1ncc(C(=O)NCCNC(=O)Cc2ccccc2)s1,94.92
20,CNc1oc(-c2ccc(S(=O)(=O)N(C)C)o2)nc1C#N,100.4
21,CC1(C)CC(C(=O)N2CCC3(CCC(=O)N(C4CC4)C3)CC2)CCO1 (configuration not stated),-18.18
22,Cc1ccc(NS(=O)(=O)c2cc(C(=O)O)oc2C)c(Br)c1,0.9383
23,CC(=O)N1CCN(c2cc(C3CN(C)CCO3)nc(C)n2)CC1 (configuration not stated),-11.29
24,CNC(=O)c1cc2c(nc1N(C)C)CCN(S(=O)(=O)CC(C)C)CC2.O=C(O)C(F)(F)F,-14.6
25,COc1ccc(N(c2ccc(C)cc2)c2ccc(C(=O)O)s2)cc1,128.9
26,COc1cc2cc(C)c(SCCN3CCCCC3)nc2cc1OC.Cl,107.6

row,SMILES,Percent Effect [%]
1,O=C(NCC1CC(=O)N(CCc2ccccc2)C1)c1c(F)cccc1F (configuration not stated),-5.982
2,Cc1nnc(N2CC[C@H](OCC3CC3)[C@@H](Cc3ccccc3)C2)s1.O=C(O)C(F)(F)F,-12.39
3,O=C(Cc1ccccc1F)N1CCC[C@@H]1Cn1c(=O)oc2ccccc21,111.4
4,O=C(CNc1cc(F)ccc1OCC1CCCO1)N1CCOCC1 (configuration not stated),97.1
5,Cc1ccc(C(=O)CN2C(=O)c3ccccc3CS2(=O)=O)c(C)c1,-19.51
6,Cc1cc2n(n1)CC(CNC1CCN(Cc3ccccn3)CC1)CN2 (configuration not stated),3.925
7,Cc1ccccc1CN1CCC2(COCc3cnc(N(C)C)nc32)C1.O=C(O)C(F)(F)F (configuration not stated),-3.264
8,O=C(NCC(c1cccs1)N1CCOCC1)c1ccc(F)cc1Cl (configuration not stated),-4.405
9,O=C(O)C(F)(F)F.O=C1COC2(CCN(c3ncccn3)CC2)CN1,1.956
10,O=c1ccc(-n2cccn2)nn1CCNS(=O)(=O)c1ccc(F)c(Cl)c1,8.551
11,CCCC1CN(CCOc2ccccc2)C(=O)c2cccnc2O1 (configuration not stated),157.7
12,CC(C)CCOCCNC(=O)Nc1cc(C(F)(F)F)c[nH]c1=O,-4.49
13,CC(CCNC(=O)N(C)CC1CCOCC1)N1CCCCC1 (configuration not stated),-7.573
14,N#Cc1ccc(NCCCOCC2CCOC2)c(F)c1 (configuration not stated),-19.41
15,FC(F)(F)c1cc(C2CCCN(c3ncccn3)C2)n2ccnc2n1 (configuration not stated),126.4
16,CN(C)S(=O)(=O)N(C)C(c1cccc(F)c1)c1ccccn1 (configuration not stated),51.58
17,Cc1nn(C)c(N(C)C)c1CNCc1cccc(Cn2cccn2)c1,3.492
18,COCC1c2c(cnn2CC2CC2)CCN1Cc1cccs1.O=C(O)C(F)(F)F.O=C(O)C(F)(F)F (configuration not stated),-10.1
19,COC(=O)c1cccn1C1CCN(S(=O)(=O)c2ccccc2)CC1,89.91
20,Cc1ccc(C(CNCc2ncc[nH]2)N2CCOCC2)s1 (configuration not stated),-41.63
21,CCCSc1nc(O)c(CC)c(=O)n1-c1ccccc1,-0.2298
22,Cc1cnn(CC2CN(Cc3csc(C4CCCC4)n3)CCO2)c1 (configuration not stated),109.2
23,CCc1n[nH]c(C2CN(C(=O)c3ccc4c(c3)CCC4)CCO2)n1 (configuration not stated),79.95
24,CN(C)C(=O)COCc1cncc2c1CCN(Cc1ccccn1)C2.O=C(O)C(F)(F)F.O=C(O)C(F)(F)F,86.2
25,COCCN1CCN(CC(=O)NC2(C#N)CCCC2)CC1,5.801
26,CCn1nnc2c1C(COC)CN(C(=O)COc1ccccc1)C2 (configuration not stated),-1.685

row,SMILES,Percent Effect [%]
1,CC(C)c1nc(CN2CCCC2CN2CCCC2)cs1 (configuration not stated),11.4
2,CCOCC1CN(Cc2csc(C)n2)Cc2nccn2C1.O=C(O)C(F)(F)F (configuration not stated),-4.835
3,CCC1CN(C(=O)COc2ccc(C)nc2)CCO1 (configuration not stated),-3.761
4,CCOc1ccc(C(C)NC(=O)N2CCC(C(N)=O)CC2)cc1OC (configuration not stated),-11.4
5,COCCN1CCC2(CC1)CC(N1CCOCC1)c1cc(C)ccc12.O=C(O)C(F)(F)F.O=C(O)C(F)(F)F (configuration not stated),-13.01
6,CCc1nnc2n1CCN(c1nc3ccccc3o1)C2,-17.82
7,CCC1=N[C@@]2(CC[C@@H]3CN(Cc4cccc(Cl)c4)C[C@@H]32)C(=O)N1C.O=C(O)C(F)(F)F,95.01
8,COCCN1CCO[C@@H]2CN(C(=O)NCc3cccnc3)CC[C@@H]2C1.O=C(O)C(F)(F)F.O=C(O)C(F)(F)F,-7.719
9,Cc1occc1C(=O)N1CCC2(CCC(=O)N(CC(N)=O)C2)CC1,0.6674
10,NC(=O)c1cccc(CC2CCN(C(=O)Cn3cnnn3)C2)c1 (configuration not stated),-10.16
11,O=S(=O)(c1ccc(Cl)s1)N1CCCn2ncnc21,95.01
12,CN(C(=O)NCc1ccncc1)C1CCN(c2ccccc2)C1=O (configuration not stated),-1.353
13,CNC(=O)NC(=O)C(C)N1CCCc2cc(OC)ccc2C1 (configuration not stated),-11.16
14,COc1cc(C)ccc1OCC(=O)Nc1ccnc(OCCN(C)C)c1,10.45
15,N#Cc1nccnc1N1CCC(COCc2ccccc2)C1 (configuration not stated),-0.4127
16,CCC(C)(CNC(=O)Nc1nccs1)N1CCOCC1 (configuration not stated),14.58
17,COC(=O)C(C)(C)NC(=O)c1cnc(C(C)(C)C)s1,-1.472
18,COC(=O)CCNC(=O)c1c[nH]cc1-c1ccccc1OC,1.896
19,CCOc1c(Cl)cc(/C=C/c2ncc(C(=O)O)s2)cc1OC,82.8
20,Cc1noc(C2CCCN(C(=O)c3cc(Cl)c(Cl)n3C)C2)n1 (configuration not stated),3.125
21,COc1ccc(N2CCN(CC[C@H](O)c3ccccc3)CC2=O)cc1,-22.52
22,CCS(=O)(=O)N1CCc2ccc(NC(=O)NC(C)(C)C)cc21,107.2
23,O=C(C1=CCCC1)N1CCC[C@]2(C[C@@H](Oc3ncccc3F)CO2)C1.O=C(O)C(F)(F)F,-5.101
24,CCN(C)c1ccc(CNS(=O)(=O)C2CCOCC2)cc1F,3.098
25,CC1(C)[C@H]2CC=C(CN3CCCn4nc(C(=O)NCCO)cc4C3)[C@@H]1C2,10.58
26,O=C1c2c(O)cc(O)cc2O[C@@H](c2ccc(O)cc2)[C@@H]1O,0.6664

row,SMILES,Percent Effect [%]
1,CCCc1noc(CS(=O)(=O)c2cccc(OC)c2)n1,19.11
2,O=C(c1cccc2c1OCCO2)N1CCCC(n2cccn2)C1 (configuration not stated),108.1
3,CSc1ccccc1C(=O)NCCC(O)c1ccco1 (configuration not stated),-13
4,Cn1nc(CNC(=O)c2nc3ccccc3s2)c2c1CCOC2,-7.604
5,CC(C)n1c(=O)c2sccc2n(CC(=O)Nc2cccc(Cl)c2)c1=O,121.3
6,Cc1cc(CN(C)C(=O)NC2CCN(S(C)(=O)=O)CC2)no1,-12.59
7,CC(C)(C)CC(=O)NC(C)(C(N)=O)c1cccc(Cl)c1 (configuration not stated),91.43
8,c1ccc(CNC[C@H]2COCc3nc4cccnc4n32)cc1,10.55
9,CN(C)S(=O)(=O)N1C[C@@H](Oc2ccccn2)[C@H]2OCCC[C@H]21.O=C(O)C(F)(F)F,-0.1257
10,O=C(O)C1(n2ccnc2)CCN(Cc2ccc3occc3c2)CC1,-4.381
11,CCn1c(CN2CCN(CC(N)=O)CC2)nc2c(F)cccc21,-7.265
12,Cc1nn(-c2ccccc2)nc1C(=O)NCC(c1ccco1)N(C)C (configuration not stated),-4.253
13,CCS(=O)(=O)N1CCO[C@H]2[C@H](Oc3ncccc3F)CC[C@@H]21.O=C(O)C(F)(F)F,5.015
14,Cc1ccc(-c2cc(C(F)(F)F)nc(N3CCOCC3)n2)s1,100.5
15,CN(Cc1csc(-c2ccccc2)n1)Cc1ncccc1C(=O)O,4.154
16,CS(=O)(=O)NCC1CCCN(Cc2ccc(F)c3cccnc23)C1 (configuration not stated),-1.722
17,CSC(C)(C)CNC(=O)NCCC1CCN(C)CC1,0.9558
18,O=C1CC(c2ccco2)c2sc(C(=O)O)c(-c3ccccc3)c2N1 (configuration not stated),3.632
19,O=C(C1CCOC1)N1CCN(CCn2cccn2)c2ncccc2C1.O=C(O)C(F)(F)F (configuration not stated),122
20,CCn1ccnc1CN(C)Cc1nc(Cc2cccc(F)c2)no1,17.71
21,Cc1cc(C2CCCN2C(=O)NCc2c(C)cc(C)[nH]c2=O)on1 (configuration not stated),97.2
22,CC(c1ccc(Cl)cc1)N1CCN(CCCS(C)(=O)=O)CC1 (configuration not stated),-1.134
23,CCNC(=O)CCC(=O)NC(Cc1ccccc1)c1sccc1C (configuration not stated),-7.516
24,CCc1oc(C(=O)NCCc2nc(C(=O)O)cs2)cc1CN1CCCC1,10.42

# — ChEMBL document CHEMBL3988442, “University of Dundee, Small-Polar-MMV Screening Library” (2021)
